Screening data from PubChem.
CtBP-E1A blk: qHTS Assay for Inhibitors of the CtBP/E1A Interaction; AlphaScreen GST-E1A/His-CtBP binding, 1536-well; stronger effect = lower value; 340,000 tested, 0.49% active; CtBP / adenovirus E1A interaction (AlphaScreen); activity change, % (concentration not given with the values)
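AlphaScreen with 125 nM GST-E1A and 125 nM His-CtBP (5X stocks) in Tris pH 8.0, 300 mM NaCl, BSA, Tween 20, TCEP. Compounds preincubated 2 h at 37 deg C, then glutathione donor/nickel acceptor beads added for 1 h at 37 deg C in dark.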
RGS4 inh: Inhibitors of Regulator of G Protein Signaling (RGS) 4: qHTS. Transcreener GDP fluorescence polarization, RGS4-accelerated GTP hydrolysis. 390,000 tested, 0.039% active. Regulator of G-protein signaling 4 (Homo sapiens), P49798. Potency, µM (highest dose often 114 µM), actives largely listed as inhibitors; active = well fitted curve in the direction sought with a large enough effect; inconclusive = small, poorly fitted or top-dose-only effect, or another doubt; inactive = no such curve, though single readings can be large; an effect the other way counts as inactive or inconclusive; note: nearly all actives have a fitted effect of over 75% in size
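MLSMR compounds (23 nl, pin-transferred) preincubated 10 min at room temperature with a 500nM (2x) first reagent, then RGS4 at 900nM (2x) plus Transcreener GDP mix added; fluorescence polarization (620/688 nm) read before and after 90 min at 30 °C.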
pAkt inh: HTS Assay for Inhibitors of Akt Phophorylation: Primary Screen | 360,000 tested, 0.32% active | activity change, % for hits at 50 µM | AID 651550, 2012 | Neuro2A IGF-stimulated pAkt S473 HTRF, 20 min; stronger effect = lower value; in the data active = activity change below about -80%; inconclusive = mostly about -51% to -80%
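Neuro2A cells in DMEM with 0.5% FBS, overnight at 37 deg C, given compound at single 50 µM final, then IGF (6 nM final) for 20 min at 37 deg C. Lysed; phospho-Akt Ser473 by HTRF after 24 h, 665/615 ratio.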
Glioma ERSR ind: qHTS for Inducers of the Endoplasmic Reticulum Stress Response (ERSR) in Human Glioma: qHTS | U87-MG GRP78 promoter luciferase reporter, 16 h | Potency, µM, usual class: activators | 420,000 tested, 0.02% active; active = well fitted curve in the direction sought with a large enough effect; inconclusive = small, poorly fitted or top-dose-only effect, or another doubt; inactive = no such curve, though single readings can be large; an effect the other way counts as inactive or inconclusive; note: series mostly up to about 76 µM; nearly all actives have a fitted effect of over 35% in size
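Stably transfected U87-MG human glioma cells carrying a GRP78-based luminescent sensor were seeded at 1000 cells/well, pin-dosed with compounds and incubated 16 h. Luciferase reagent was then added, and end-point luminescence was read after 10 min at room temperature.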
Six1-Eya2 blk: qHTS Assay for Inhibitors of the Six1/Eya2 Interaction | Homeobox protein SIX1 (Homo sapiens) + Protein phosphatase EYA2 (Homo sapiens), … | AlphaScreen GST-Six1/His-Eya2 binding, biochemical; stronger effect = lower value | activity change, % (no concentration beside the values) | 360,000 tested, 0.56% active | AID 651725, 2012
Target sequence (O00167 whole entry, looked up): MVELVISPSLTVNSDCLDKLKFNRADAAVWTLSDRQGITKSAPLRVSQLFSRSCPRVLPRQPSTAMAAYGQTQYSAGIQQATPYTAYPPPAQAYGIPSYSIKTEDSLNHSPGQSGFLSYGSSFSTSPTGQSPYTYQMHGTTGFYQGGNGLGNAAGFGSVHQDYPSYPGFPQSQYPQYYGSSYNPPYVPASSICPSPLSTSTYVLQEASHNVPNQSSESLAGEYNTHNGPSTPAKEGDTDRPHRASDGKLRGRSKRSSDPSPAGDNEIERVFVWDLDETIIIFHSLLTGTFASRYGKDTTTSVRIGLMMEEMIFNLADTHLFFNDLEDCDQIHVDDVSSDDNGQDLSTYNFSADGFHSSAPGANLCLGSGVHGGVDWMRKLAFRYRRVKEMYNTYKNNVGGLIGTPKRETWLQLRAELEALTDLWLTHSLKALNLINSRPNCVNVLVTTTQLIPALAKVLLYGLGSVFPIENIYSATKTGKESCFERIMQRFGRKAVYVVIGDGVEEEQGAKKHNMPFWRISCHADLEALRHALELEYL
Target sequence (Q15475 whole entry, looked up): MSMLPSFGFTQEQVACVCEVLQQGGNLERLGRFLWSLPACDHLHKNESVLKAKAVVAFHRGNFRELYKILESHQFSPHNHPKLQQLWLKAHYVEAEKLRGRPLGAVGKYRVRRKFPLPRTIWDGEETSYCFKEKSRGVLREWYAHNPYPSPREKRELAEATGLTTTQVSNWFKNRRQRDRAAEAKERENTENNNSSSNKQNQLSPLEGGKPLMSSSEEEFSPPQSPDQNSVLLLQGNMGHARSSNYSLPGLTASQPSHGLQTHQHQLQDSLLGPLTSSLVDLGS
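GST-Six1 + His-Eya2 (5X stock: 250/500 nM); Tris pH 8.0, 300 mM NaCl, 0.05% BSA, 0.02% Tween 20; GSH donor/Ni acceptor beads; 1 h 37 °C dark; AlphaScreen readout.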
Hits are given with their value; 0 = inactive; ? = inconclusive; - = not tested or not shown; [ ] = another dose, or the depositor's remark. Compounds with a hit are over-represented: about 0.88% of the library has one in this group of screens. Cut-off read from the data, not from the text of the source, unless noted: active = activity change below about -65%; inconclusive = mostly about -30% to -63%; inactive = weaker than that.

SMILES | CtBP-E1A blk | RGS4 inh | pAkt inh | Glioma ERSR ind | Six1-Eya2 blk
O=C(N/N=C/c1ccccc1O)C(=O)Nc1ccccn1 | - | 0 | 0 | 0 | -88
C=CCN1CC[C@@H](O)C(=C)S1(=O)=O | - | - | - | 0 | -
C/C(=N\OCC(=O)N/N=C/c1ccccc1)c1cccs1 | 0 | 0 | 0 | 0 | 0
O=C(Nc1ccc(Br)cc1)N1CCCCCCC1 | 0 | 0 | -110% | 0 | 0
Oc1ccccc1/C=N/Nc1nc2ccccc2o1 | -77 | 0 | 0 | 0 | -72
COc1ccc(NC(=O)CSc2n[nH]c(-c3ccccn3)n2)cc1 | -79 | 0 | 0 | 0 | -92
CCNC(=O)c1ccccc1NC(=O)c1cccc(S(=O)(=O)N2CCC(C)CC2)c1 | 0 | 0 | -101% | 0 | 0
O=C(CSc1ccc(-c2ccccn2)nn1)N1CCCc2ccccc21 | -66 | 0 | 0 | 0 | -80
COC(=O)C(N)Cc1ccc(O)c(O)c1 (stereo not given) | 0 | 0 | 0 | 0 | 0
CN(C)c1ccc(/C=C/c2ncnc3ccccc23)cc1 | - | - | - | 0 | -
CCc1nnc(NC(=O)c2ccc(-c3ccc(C(C)=O)cc3)o2)s1 | 0 | 0 | 0 | 0 | 0
COc1cccc(NC(=O)c2nc(S(C)(=O)=O)ncc2Cl)c1 | -90 | ? | 0 | 0 | 0
Cc1cc(C)nc(Nc2nc3ccccc3o2)n1 | 0 | 0 | 0 | 0 | 0
COc1ccc(F)cc1S(=O)(=O)n1nnc2ccccc21 | ? | 0 | 0 | 0 | -68
O=C(CSc1nnc(C2CC2)n1-c1ccccc1)NCCc1ccccc1 | 0 | 0 | -102% | 0 | 0
COc1ccc2nc(C)cc(SCC(=O)N/N=C/c3ccc(O)cc3O)c2c1 | -70 | 0 | 0 | 0 | -74
S=c1ncc2n[nH]nc2[nH]1 | - | - | - | 0 | -
C/C(=N\Nc1nc2ccccc2s1)c1cccs1 | 0 | 0 | 0 | 0 | 0
COCC1=C(C(=O)OC(C)OC(=O)OC(C)C)N2C(=O)C(NC(=O)/C(=N\OC)c3csc(N)n3)C2SC1 (stereo not given) | - | - | - | 0 | -
COc1ccccc1CN1CCOc2ccc(CN3CCC(Oc4cccnc4)CC3)cc2C1 | - | - | - | 0 | -
COc1cc(N)c(N)cc1OC | - | - | - | 0 | -
C/C(=N\NC(=O)c1ccc(F)cc1)c1cccc(NC(=O)c2ccco2)c1 | 0 | 0 | -95% | 0 | 0
CCc1ccc(OCC(=O)Nc2ccc(-c3nc4ccccc4o3)c(O)c2)cc1 | 0 | 0 | -102% | 0 | 0
COc1cc(=O)n2c(c1C(=O)NC(C)c1ccco1)CCN(C(=O)c1[nH]c(C)cc1C)CC2 (stereo not given) | - | - | - | 0 | -
COC(=O)N/N=C/c1ccc(OC(=O)/C=C/c2ccco2)cc1 | -71 | 0 | 0 | 0 | ?
SMILES | CtBP-E1A blk | RGS4 inh | pAkt inh | Glioma ERSR ind | Six1-Eya2 blk
O=C(Oc1ccc(C(=S)N2CCC(O)CC2)cc1)c1ccc(Cl)cc1 | -84 | 0 | 0 | 0 | -90
COc1ccccc1-c1cc(-c2ccccc2)nc(SC(C(N)=O)c2ccccc2)c1C#N (stereo not given) | 0 | 0 | -90.6% | 0 | 0
Cc1cc(=O)n2[nH]c(-c3ccsc3-n3c(C)ccc3C)cc2n1 | 0 | 0[11.4 µM] | 0 | 0 | 0
O=C(CSc1oc(-c2ccco2)nc1S(=O)(=O)c1ccccc1)NCC1CCCO1 (stereo not given) | 0 | ? | -101% | 0 | 0
CCN(CC)CCn1c2ccccc2c(=O)c2c(O)ccc(O)c21 | 0 | ? | 0 | 0 | -69
COc1ccc(C2C(C(=O)N3CCC(C)CC3)c3ccccc3C(=O)N2C)cc1 (stereo not given) | 0 | 0 | 0 | 0 | 0
COC(=O)c1cc(CNC(=O)c2cccc(C)c2)cc(NC(=O)c2ccncc2)c1 | - | - | - | 0 | -
CC1(C)Cc2c(sc3c2c(=N)n(Cc2ccco2)c(=O)n3CC(=O)Nc2cccc(Cl)c2)CO1 | 0 | 0 | -122% | 0 | 0
COc1cc(O)c(C=NN2C(=O)CSC2=S)c(OC)c1 | ? | - | 0 | 0 | -87
Cc1ccc(N/N=C(/Sc2nnnn2-c2ccccc2)C(=O)c2ccccc2)cc1 | ? | ? | 0 | 0 | -78
OCCN(Cc1cccnc1)Cc1ccccn1 | 0 | 0 | 0 | 0 | -89
O=S(=O)(c1ccccc1)c1cnn2c(C(F)(F)F)cc(-c3ccccc3)nc12 | 0 | 0 | -90% | 0 | 0
Cc1cccc(C(=O)Nc2cccc3cccnc23)c1 | 0 | 0 | 0 | 0 | 0
CC(=NNc1nc2ccccc2s1)c1ncccn1 | 0 | ? | 0 | 0 | -92
COc1cccc2c1C(=O)/C(=C/c1ccc(N(C)C)cc1)C2 | - | - | - | 0 | -
COc1ccc(/C=N/Nc2nncn2N)cc1Br | ? | 0 | 0 | 0 | -74.9
O=C(Nc1nccs1)[C@@H]1CC=C[C@@H]2CCN(C3CC3)C(=O)[C@@H]21 | - | - | - | 0 | -
COc1ccccc1C(=O)Oc1ccccc1C(=O)Nc1ccccc1 | - | 0 | 0 | 0 | 0
COc1ccccc1/C=N/NC(=O)c1ccc(C)nc1 | - | 0 | 0 | 0 | 0
O=C(CNC(=O)c1cccc(F)c1)N/N=C/c1cc(Br)ccc1OC(=O)/C=C/c1ccco1 | -88 | 0[11.4 µM] | 0 | 0 | -88
CCCCOc1ccc(-n2nc(C)cc2C)nn1 | 0 | 0 | -101% | 0 | 0
COCCN=c1scc(-c2ccco2)n1/N=C/c1ccc(O)c(O)c1O | -78.7 | ? | 0 | 0 | -83.8
CN(C)c1ccc(N=Nc2ccnc3ccccc23)cc1 | - | - | - | 0 | -
CC1CCC(O)C/C1=C\C=C1/CCCC2(C)C1CCC2C(C)/C=C/C(C)C(C)C (stereo not given) | - | - | - | 0 | -
O=C1CSC(=S)N1N=Cc1ccccc1O | 0 | ? | 0 | 0 | -90
SMILES | CtBP-E1A blk | RGS4 inh | pAkt inh | Glioma ERSR ind | Six1-Eya2 blk
O=C(N/N=C/c1cc([N+](=O)[O-])ccc1O)c1cccc(N2CCCC2=O)c1 | -93 | 0 | 0 | 0 | -91
N#Cc1c(N)nc(SCC(=O)NCCc2ccccc2)c(C#N)c1-c1cccs1 | 0 | 0 | -89% | 0 | 0
COCCn1nnnc1C(c1ccc2ncccc2c1)N1CCN(c2ccccc2F)CC1 (stereo not given) | 0 | 0 | -104% | 0 | 0
O=C(Nc1nc(-c2ccccn2)cs1)c1cc(Cl)ccc1[N+](=O)[O-] | ? | ? | 0 | 0 | -91.0
Cc1ccc(C(=O)N/N=C/c2c(O)ccc3ccccc23)cn1 | - | 0 | 0 | 0 | -73.9
COC(=O)c1ccccc1-c1cc(C)cc2c1OC(CNC(=O)c1cc(C)on1)C2 (stereo not given) | - | - | - | 0 | -
